# Screens: PubChem BioAssay, several laboratories
# A selection: hits, their analogues and other compounds. The true share with any hit is near 2.2%.
# Ba/F3 V617F tox: reduced viability of JAK2V617F-dependent Ba/F3 cells, primary screen, JAK2V617F inhibitor project, cell-based, Ba/F3 EpoR-JAK2V617F, luminescence; ATP luminescence; inhibition, % at 5.6 µM; 1.1% of 220,000 active;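 active = inhibition above the campaign mean plus 3 SD over all tested compounds, cut at about 24% in these data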;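 also: cytokine-independent growth of Ba/F3 cells driven by EpoR plus mutant JAK2; 0% = DMSO-treated cells and 100% = JAK inhibitor I control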
# aSyn 5UTR inh: MLPCN primary screen, SNCA 5' untranslated region. 0.82% of 300,000 active. AID 1813, 2009. inhibition, % (tested at 7.5 µM). alpha-synuclein 5'UTR reporter, inhibitor activity; in the data active = inhibition above about 60%; inconclusive = no clear call, values can overlap the other calls;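 also: H4 neuroglioblastoma cells stably carrying SNCA 5'UTR luciferase fusion; 0% = DMSO wells and 100% = positive control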
# APP 5UTR inh: inhibitors of APP translation via 5'UTR reporter, primary screen, APP 5'UTR luciferase, SH-SY5Y cells. SH-SY5Y APP 5'UTR-luciferase reporter, luminescence. inhibition, % at 2 µM. 0.82% of 190,000 active;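 active = inhibition above a set limit, derived from the sample mean plus 3 SD, cut at about 45% in these data; inconclusive = one replicate passes the limit while the other fails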
# IEC-6 cytotox: cytotoxicity in IEC-6 intestinal epithelial cells, primary screen, cytotoxicity control for KLF5 inhibitor project, cell-based, luminescence; IEC-6 cytotoxicity, luminescence viability; inhibition, % at 5 µM; 0.78% of 290,000 active; in the data active = inhibition above about 22%;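 also: 0% = plate median of test compound wells and 100% = cytotoxic reference compound wells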
# BaF3 tox: parental Ba/F3 cell viability inhibition, counter-screen for JAK2V617F inhibitor project, murine pro-B, CellTiter-Glo luminescence | CellTiter-Glo ATP luminescence | inhibition, % at 5.6 µM | 1.1% of 220,000 active;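 active = inhibition above a per-campaign cutoff, the mean inhibition of all tested compounds plus 3 SD, cut at about 27% in these data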;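 also: 0% = DMSO wells and 100% = JAK Inhibitor I control wells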
# KLF5 inhibitor: KLF5 expression inhibitors, primary screen, DLD-1 cells, luminescence; 0.23% of 290,000 active; AID 1700, 2009; DLD-1 KLF5 promoter-luciferase reporter; inhibition, % at 5 µM;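 active = inhibition above a per-plate limit of that plate's mean compound inhibition plus 3 SD, cut at about 60% in these data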;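 also: 0% = DMSO wells and 100% = LY294002 at 200 µM; higher means less KLF5 promoter-driven luciferase light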
# An asterisk follows results filed as active; ? = inconclusive; . = not tested or not shown.
SMILES,Ba/F3 V617F tox,aSyn 5UTR inh,APP 5UTR inh,IEC-6 cytotox,BaF3 tox,KLF5 inhibitor
CCOc1cc(/C=N/N=C(N)N)ccc1OCc1ccc(Cl)cc1,3.5,-32.2,26.6,8.9,3.6,-5.0
CCC(C)NC(=O)CN1c2cccc3cccc(c23)S1(=O)=O (centres undefined),.,3.5,.,-1.0,.,-14.7
CCOC(=O)c1ccc(NC(=O)Cn2nnc3ccccc32)cc1,-2.6,.,-71.4,-2.1,59.4*,-203.1
COc1cc2[nH]c(=O)c(C(=O)NCc3ccccc3Cl)c(O)c2cc1OC,.,-27.5,.,-5.3,.,-10.6
Cc1cc(C)c(NC(=O)CCN2CCN(Cc3ccccc3)CC2)c(C)c1,.,98.3*,.,.,.,.
CCc1nnc(NC(=O)CSc2nc3ccccc3o2)s1,-0.9,-1.4,46.9*,1.6,3.4,-23.3
FC(F)(F)c1cc(Oc2ccc(Cl)cc2)nc(-c2ccccn2)n1,-4.6,8.8,-1.4,1.2,-0.3,10.5
O=C(CCN1C(=O)/C(=C/c2ccccc2Cl)SC1=S)NC1C=CS(=O)(=O)C1 (centres undefined),.,-70.6,.,-5.1,.,-22.5
Cc1cc(C(=O)COc2ccccc2C(N)=O)c(C)n1CC1CCCO1 (centres undefined),45.1*,-35.0,-22.1,15.3,62.1*,-36.0
O=C(CN1C(=O)c2ccccc2S1(=O)=O)c1ccccc1,-4.8,.,3.3,4.1,0.1,13.8
O=C(NCCc1ccc(Cl)cc1)C1CCC(CNc2nc(=S)[nH]c3ccccc23)CC1 (centres undefined),0.5,64.5*,-6.4,-3.9,8.3,-20.7
COc1ccc(NC(=O)Nc2nnc(N3CCC(C)CC3)s2)cc1OC,-2.4,-17.2,26.6,-4.2,8.5,-4.8
CCN(CC)S(=O)(=O)c1ccc(S(=O)(=O)N2CCCC(C(=O)NC3CC3)C2)cc1 (centres undefined),.,-6.6,.,-1.1,.,-8.6
Cc1ccc(N(CC(=O)NCCSc2ccccn2)S(C)(=O)=O)cc1,1.3,-97.9,20.4,-0.3,11.1,-13.8
OC[C@H]1O[C@@H](n2cnc3c(NC4CCCC4)ncnc32)[C@H](O)[C@@H]1O,-3.0,30.8,-10.0,-1.5,4.5,-4.6
CC(=O)c1cccc(NC(=O)CSc2ccc(-c3ccccn3)nn2)c1,.,68.8*,.,-2.8,.,-16.2
O=C(NNc1nc(-c2ccc(F)cc2)cs1)c1ccccc1,4.1,90.4*,6.4,-1.1,10.2,2.0
Cc1nnc(NC(=O)CSc2nc3ccccc3o2)s1,2.9,-6.1,-9.9,-0.7,2.5,9.5
CS(=O)(=O)N1CCN(c2ccccc2NC(=O)CSc2ccc(Cl)cc2)CC1,8.2,2.9,2.0,11.7,7.0,-21.0
Cc1cc([N+](=O)[O-])nn1CC(=O)Nc1ccc(Cl)cn1,2.1,10.0,-8.5,5.0,2.6,-10.1
Cc1ccc(Nc2ncc(C(=O)NCCCN3CCN(C)CC3)c3ccccc23)cc1Cl,65.2*,3.9,10.5,13.0,64.1*,2.9
O=C(O)CC(=O)Nc1ccc(Oc2ccc(C(F)(F)F)cn2)c(Cl)c1,-0.1,64.6*,0.6,1.6,8.4,-3.7
Cc1ccc(OCCN2CCN(c3ncnc4sc(C)c(C)c34)CC2)cc1,8.9,-3.8,.,3.5,27.9*,-9.0
COc1ccc(OCC(=O)Nc2nccs2)cc1,-2.7,16.5,-104.3,-7.1,7.7,-63.0
COc1ccc(S(=O)(=O)N2CCOC2CNC(=O)C(=O)NCCCN2CCOCC2)cc1 (centres undefined),.,-19.3,.,-3.3,.,-7.6
SMILES,Ba/F3 V617F tox,aSyn 5UTR inh,APP 5UTR inh,IEC-6 cytotox,BaF3 tox,KLF5 inhibitor
COc1ccc(CNC(=O)C2CC(c3ccccc3C(F)(F)F)=NO2)cc1 (centres undefined),.,9.6,.,.,.,.
CC1(C)CC(=O)C(C(=S)Nc2ccc(F)cc2)=C(NCCN2CCOCC2)C1,1.7,-8.6,2.9,-1.9,5.8,-10.1
CC1=C(C)/C(=N\OS(=O)(=O)c2ccc(C)cc2)C=CC1=O,87.7*,.,90.4*,-6.1,68.3*,-18.7
CC[n+]1c(/C=C2/C=C(C)CC(C)(C)C2)sc2ccc(OC)cc21,63.9*,-11.4,0.3,-8.3,59.3*,-26.2
S=c1[nH]nc(-c2cccc3ccccc23)n1-c1cccnc1,51.8*,-13.0,.,-2.6,50.3*,-18.0
COC(=O)N=Nc1c(O)[nH]c2ccc(Br)cc12,0.2,-26.0,.,-4.5,-10.3,-39.4
COCCSc1ccccc1C(=O)N1CCN(Cc2ccccc2)CC1,3.6,1.6,14.2,0.7,7.5,-17.8
COc1ccc(N(C(=O)c2csnn2)C(C(=O)NC2CCCC2)c2ccccc2)cc1 (centres undefined),.,-8.0,.,1.8,.,-1.0
CN1/C(=C\C=C2/SC(=S)NC2=O)C(C)(C)c2ccccc21,64.9*,25.6,-1.8,0.6,81.0*,-28.8
CC(=O)c1ccc(S(=O)(=O)NC2CC(=O)N(c3ccc(Cl)cc3)C2)cc1 (centres undefined),.,-0.1,.,.,.,.
O=C(c1ccccc1)c1nn(-c2ccc(Cl)cc2)c(=O)cc1C(F)(F)F,19.4,-219.1,-5.9,1.7,30.3*,-39.0
CNc1nc(-c2ccccn2)nnc1-c1ccccc1,-3.2,-9.0,11.2,8.6,0.1,-49.0
COc1cc(OC)cc(-c2nnc(SCC(=O)Nc3cc(C)on3)o2)c1,1.3,.,-8.4,-5.3,94.8*,-18.6
OCCNc1cnc2ccccc2n1,-2.2,-16.6,49.2*,4.8,-2.8,-14.2
O=C(O)c1cnc2[nH]c3ccccc3n2c1=O,2.3,-10.2,.,4.2,-1.4,-23.8
Cc1nn2c(-c3ccccc3)ccnc2c1Br,.,16.8,.,10.4,.,-10.8
NC(=O)c1nc(N2CCOCC2)nc(N2CCOCC2)n1,2.2,8.9,-2.6,2.8,6.9,-19.0
O=C(/C=C\c1ccco1)Nc1cc([N+](=O)[O-])ccc1F,73.4*,97.4*,94.2*,-2.7,43.4*,-39.2
OC(CNc1ccccc1)COc1ccc(OCC(O)CNc2ccccc2)cc1 (centres undefined),23.6*,-2.5,-6.7,15.6,34.3*,13.0
Cc1cc(C)cc(NC(=S)NCCN(C2CCCCC2)C2CCCC2)c1,7.4,-10.3,-25.6,9.7,72.2*,-5.5
Cc1[nH][nH]c(=O)c1C=Nc1ccc(C(F)(F)F)cc1,3.1,-77.4,77.2*,0.9,4.4,-16.2
CCN1CCN(Cc2ccc(NC(=O)c3ccc(C)c(NC(=O)c4c[nH]c5cc(C(F)(F)F)ccc5c4=O)c3)cc2C(F)(F)F)CC1,.,112.6*,.,.,.,.
COc1ccc(OC)c2sc(N3CCc4ccccc4C3)nc12,1.1,14.9,-4.3,4.6,14.5,-29.9
